The values that follow come from PubChem BioAssay (Tox21).

Test [1] in a line: qHTS assay for small molecules that induce genotoxicity in human embryonic kidney cells expressing luciferase-tagged ATAD5 (AID 651632). Further: nearly all actives have a fitted effect of over 15% in size. In a few lines:
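ATAD5-luc HEK293T, 2,000 cells/well; cpd or DMSO pin-transferred; 16 hr, 37C/5% CO2; Amplite 30 min RT; luminescence.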
(In general: Quantitative high-throughput screening tests each substance at several concentrations.)

Test [2] is described as follows: qHTS assay for small molecule agonists of the p53 signaling pathway - cell viability (AID 651633; calls by dose curve;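 further: p53RE-bla HCT reporter cells with a stable beta-lactamase p53 reporter; series mostly up to about 83 µM; nearly all actives have a fitted effect of over 30% in size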). Put shortly: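 p53RE-bla cells were treated with compound for 16 hours at 37 C. Cytotoxicity was then measured as CellTiter-Glo luminescence after 30 min at room temperature.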
Test [3] can be described thus: qHTS assay for small molecules that induce genotoxicity in human embryonic kidney cells expressing luciferase-tagged ATAD5 - cell viability (AID 651634; calls by dose curve; further: nearly all actives have a fitted effect of over 25% in size). Put shortly:
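Fluorescence from CellTiter-Fluor, reporting protease activity within live cells, served as the viability read-out. HEK293T cells carrying luciferase-tagged ATAD5 had been treated with compound for 15.5 hr at 37C.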

Test [4] in a line: qHTS assay for small molecule disruptors of the mitochondrial membrane potential - cell viability (AID 720634; calls by dose curve;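 further: human HepG2 liver cancer cells; series mostly up to about 83 µM; nearly all actives have a fitted effect of over 20% in size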). In a few lines: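 Cells: HepG2, 2,000/well, attached overnight. Compound 1 hr, 37 C/5% CO2. +m-MPI dye, +CellTiter-Glo 30 min RT. Readout: luminescence (ATP).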
Test [5] is described as follows: qHTS assay for small molecule disruptors of the mitochondrial membrane potential (AID 720635). Further: potency means the concentration at half of the fitted maximal effect. In a few lines: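 HepG2 cells exposed to compound 1 hr at 37C, then Mito-MPS dye 30 min. Ratio read of aggregate (540/590 nm) versus monomer (490/535 nm) fluorescence.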
Test [6] is described as follows: qHTS assay to test for compound auto fluorescence at 590 nm (red) in HepG2 cells (AID 720674). Put shortly: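 HepG2 cells, 2,000 per well in MEM with 10% FBS, attached overnight at 37 C, then got 23 nL compound or DMSO. After 1 hr at 37 C, 5% CO2, red fluorescence was read at 540/590 nm against Rose Bengal sodium as reference.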
A short description of test [7]: qHTS assay to test for compound auto fluorescence at 535 nm (green) in HepG2 cells (AID 720675).
Test [8] in a line: qHTS assay to test for compound auto fluorescence at 460 nm (blue) in HEK293 cells (AID 720678). In a few lines: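 HEK293, 2,000 cells/well, 10% dialyzed FBS; attach 4-5 hr 37C; pin compound or DMSO; o/n 37C/5% CO2; fluorescence 405/460 nm; triamterene-equivalent units.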
Test [9] can be described thus: qHTS assay to test for compound auto fluorescence at 590 nm (red) in HEK293 cells (AID 720679). Put shortly:
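Intensity at 540nm excitation and 590nm emission is reported as Rose Bengal sodium-equivalent autofluorescence. Measurements followed overnight exposure (37C, 5% CO2) of HEK293 cells, 2,000 per well, to 23 nL compound.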

Test [10] in a line: qHTS assay to test for compound auto fluorescence at 535 nm (green) in HEK293 cells (AID 720680).
Test [11] is described as follows: qHTS assay to test for compound auto fluorescence at 460 nm (blue) in HEK293 cell free culture (AID 720681). Put shortly:
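Compounds were added to cell-free DMEM with 10% FBS and fluorescence read directly. The blue channel used 405 nm excitation and 460 nm emission, with triamterene as the reference fluorophore.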

The nature of test [12]: qHTS assay to test for compound auto fluorescence at 535 nm (green) in HEK293 cell free culture (AID 720682). In a few lines:
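Steps: dispense DMEM/10% FBS into empty wells; pin in compound or DMSO; measure fluorescence at 485/535 nm. Values are fluorescein equivalents.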

Test [13] is described as follows: qHTS assay to test for compound auto fluorescence at 590 nm (red) in HEK293 cell free culture (AID 720683). Put shortly:
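Cell-free wells of DMEM with 10% FBS received compound, and intrinsic fluorescence was read at excitation/emission 540/590 nm. Values expressed as equivalence to Rose Bengal sodium.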

Test [14] can be described thus: qHTS assay to test for compound auto fluorescence at 590 nm (red) in HepG2 cell free culture (AID 720684). Put shortly: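 Compound was pinned into wells holding MEM with 10% FBS and no cells, and red fluorescence was read at Ex/Em 540/590 nm. Signal is expressed as auto fluorescence equivalency relative to Rose Bengal sodium.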
The nature of test [15]: qHTS assay to test for compound auto fluorescence at 460 nm (blue) in HepG2 cell free culture (AID 720685). In a few lines: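 Compound (23 nL) or DMSO pinned into cell-free MEM with 10% FBS; blue fluorescence read at 405/460 nm excitation/emission, expressed as auto-fluorescence equivalency to triamterene.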
Test [16] is described as follows: qHTS assay to test for compound auto fluorescence at 535 nm (green) in HepG2 cell free culture (AID 720686).
Test [17] can be described thus: qHTS assay to test for compound auto fluorescence at 460 nm (blue) in HepG2 cells (AID 720687). In a few lines:
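HepG2 cells in MEM with 10% FBS, attached overnight at 37 C, were exposed to compound or DMSO for 1 hr at 37 C, 5% CO2. Blue fluorescence was read at 405/460 nm, with triamterene as reference fluorophore.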

Test [18] in a line: qHTS assay for small molecule agonists of the p53 signaling pathway (AID 651631; calls by dose curve; further: nearly all actives have a fitted effect of over 15% in size). In a few lines:
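HCT-116 p53RE-bla reporter line, 16 h compound treatment at 37 °C, then fluorescence after 2 h with B/G FRET substrate.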

The target of test [19] is Glucocorticoid receptor (Homo sapiens) (UniProt P04150). The experiment in a line: qHTS assay to identify small molecule agonists of the glucocorticoid receptor (GR) signaling pathway (AID 720691; active means well fitted activation curve with a large enough effect in the signal ratio in the repeat runs, not every such curve was filed as active; the % refers to the signal ratio). Put shortly:
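Fluorescence intensity from LiveBLAzer B/G FRET substrate (2 h, room temperature) reports beta-lactamase expression driven by the glucocorticoid response element in GR-bla HeLa cells after 18 h compound exposure at 37 C.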

Test [20] has the same target. The test is described as follows: qHTS assay to identify small molecule antagonists of the glucocorticoid receptor (GR) signaling pathway (AID 720692; active means well fitted inhibition curve with a large enough effect in the signal ratio in the repeat runs, not every such curve was filed as active; the % refers to the signal ratio). In a few lines: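 HeLa GR-bla cells; cmpd + dex 5 nM final, 18 h 37 C; LiveBLAzer B/G FRET substrate 2 h RT; fluorescence intensity read. Antagonist mode, qHTS.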

Values without a mark were called inactive. Inconclusive results are not listed. Active and inactive are the calls of the source. Unless noted, the call rests on the fitted dose curve; in most records, active means well fitted curve in the direction sought with a large enough effect in the repeat runs; inconclusive means weak or mixed curves; inactive means no such curve, though single readings can be large; an effect the other way counts as inactive or inconclusive.

Glucocorticoid receptor (Homo sapiens), sequence (P04150 whole entry, looked up): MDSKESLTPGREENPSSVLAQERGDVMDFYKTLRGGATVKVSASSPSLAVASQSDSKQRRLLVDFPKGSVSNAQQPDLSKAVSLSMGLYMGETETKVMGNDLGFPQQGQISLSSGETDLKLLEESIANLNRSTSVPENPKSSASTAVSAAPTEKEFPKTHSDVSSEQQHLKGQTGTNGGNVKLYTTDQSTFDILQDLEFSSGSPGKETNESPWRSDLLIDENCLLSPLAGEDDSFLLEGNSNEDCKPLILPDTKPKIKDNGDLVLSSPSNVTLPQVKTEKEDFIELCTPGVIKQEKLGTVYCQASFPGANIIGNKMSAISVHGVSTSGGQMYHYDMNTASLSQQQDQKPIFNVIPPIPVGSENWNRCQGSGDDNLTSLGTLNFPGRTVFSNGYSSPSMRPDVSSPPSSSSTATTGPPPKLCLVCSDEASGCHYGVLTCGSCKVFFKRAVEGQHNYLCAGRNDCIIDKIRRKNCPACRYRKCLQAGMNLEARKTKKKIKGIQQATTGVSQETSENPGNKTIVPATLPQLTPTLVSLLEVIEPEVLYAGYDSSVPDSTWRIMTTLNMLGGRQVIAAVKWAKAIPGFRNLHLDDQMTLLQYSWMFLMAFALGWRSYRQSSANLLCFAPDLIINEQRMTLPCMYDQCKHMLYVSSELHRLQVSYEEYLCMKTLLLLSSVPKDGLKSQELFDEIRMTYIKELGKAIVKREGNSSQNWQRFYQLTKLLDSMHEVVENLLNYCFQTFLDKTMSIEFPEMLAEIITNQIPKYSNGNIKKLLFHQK

As for `S=c1nccc[nH]1`, the Potency entry in test [1], in [2], in test [3], in [4], in test [5] and in test [6] was “inactive” each time. For the same molecule, the Potency entry in test [7], in [8], in [9], in [10], in test [11] and in [12] was “inactive” throughout. The Potency entry in [13], in test [14], in [15], in test [16] and in [17] was “inactive” throughout.

Take `CCC(=O)OC(=O)CC`: the Potency result in test [18], in test [2], in test [3], in test [4], in test [6] and in test [7] was “inactive” each time. The Potency entry in test [9], in test [11], in test [12], in [13], in test [14] and in test [15] was “inactive” in each case. Moreover, the Potency entry in [16], in test [17], in test [19] and in test [20] was “inactive” in each case.

In the case of `CC(C)Cn1cnc2c(N)nc3ccccc3c21`, the Potency entry in test [1], in [2], in [3], in [4], in [5] and in test [6] was “inactive” throughout. The Potency result in test [7], in test [8], in test [9], in test [10], in test [11] and in [12] was “inactive” in each case. The Potency result in test [13], in test [14], in test [15], in test [16], in test [17] and in test [19] was “inactive” throughout. Further, the Potency entry in test [20] was “inactive”.

With `CCCC[P+](C)(CCCC)CCCC`, the Potency result in [1], in test [2], in test [3], in [4], in test [6] and in test [7] was “inactive” in each case. For the same molecule, the Potency entry in [8], in test [9], in [10], in test [11], in [12] and in test [13] was “inactive” throughout. Moreover, the Potency result in test [14], in [15], in test [16], in test [17] and in [19] was “inactive” throughout. In addition, the Potency in test [5] is 13.9 µM (active).

Turning to `Cc1cc(-n2nc3ccc(Cl)cc3n2)c(O)c(C(C)(C)C)c1`, the Potency entry in test [1], in test [2], in test [3], in [4], in [5] and in test [6] was “inactive” throughout. Also, the Potency result in test [7], in [8], in test [9], in test [10], in test [11] and in test [12] was “inactive” throughout. Besides, the Potency entry in [13], in test [14], in test [16], in test [17], in [19] and in [20] was “inactive” each time.

Take `Cc1cc(C(C)(C)C)c(O)c(C)c1Cn1c(=O)n(Cc2c(C)cc(C(C)(C)C)c(O)c2C)c(=O)n(Cc2c(C)cc(C(C)(C)C)c(O)c2C)c1=O`: the Potency entry in test [1], in test [2], in test [3], in test [4], in test [6] and in test [7] was “inactive” in each case. Also, the Potency entry in test [8], in [9], in test [10], in test [11], in test [12] and in [13] was “inactive” each time. The Potency result in test [14], in test [15], in test [16], in [17] and in test [19] was “inactive” throughout. Further, the Potency in test [5] is 9.69 µM (active).

On to `COC(=O)c1ccccc1OC`, for which the Potency result in [1], in test [2], in test [3], in test [4], in test [5] and in test [6] was “inactive” throughout. Also, the Potency result in [7], in test [8], in test [9], in test [10], in test [11] and in test [12] was “inactive” throughout. For the same molecule, the Potency result in test [13], in test [14], in [16], in test [17] and in test [19] was “inactive” in each case.

Regarding `O=C(O)CN(CCN(CC(=O)O)CC(=O)O)CC(=O)O`, the Potency entry in test [18], in test [3], in test [6], in test [7], in test [8] and in test [9] was “inactive” each time. The Potency entry in test [10], in test [11], in test [12], in [13], in test [14] and in test [16] was “inactive” throughout. Moreover, in [17], the Potency result was “inactive”.
